Measured values taken from PubChem BioAssay AID662 (National Center for Advancing Translational Sciences (NCATS), 2007).
Among all 71,000 compounds or so, about 1,800 (2.5%) were called active. Inconclusive results (about 26%) are left out. Calls come from the whole dose curve; as a rule, active = well fitted activation curve with a large enough effect in the signal ratio, with a control signal flat (not every such curve was filed as active); inconclusive = small, poorly fitted or top-dose-only effect, or effect the other way, or a change in a side signal; inactive = flat fitted curve, though single readings scatter; the % refers to the signal ratio. This excerpt belongs to a sample that is enriched for actives.
Potency is the fitted concentration of half-maximal effect.

Assay: Cell signaling CRE-BLA (Fsk stim); for activity change, negative = inhibition: % of control where 0% means no effect
Details: CHO CRE-bla reporter (cAMP response element driving beta-lactamase), forskolin EC10, beta-lactamase ratio; series mostly up to 38.2 µM; activity change, negative = inhibition: at the top concentration
How it was run: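 Cells were plated overnight at 37 °C, exposed to compound titrations plus EC10 NKH 477 for 3 h, then given CCF4 dye for 2 h at room temperature. Blue/green (460/530 nm) ratio was converted to %Activity and AC50 values calculated.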
For `COCC(C)N=CC1=C(O)CC(C)(C)CC1=O` (stereo not drawn), the “activity change, negative = inhibition” value was 4.27% (inactive). With `O=C1C(c2[nH]c3ccccc3c2O)=Nc2ccccc21` the “activity change, negative = inhibition” value was -11.5% (inactive). In the case of `COC(=O)Cn1cc(C(=O)c2cccs2)c2ccccc21`, the “activity change, negative = inhibition” value is reported as -1.19% (inactive). In the case of `CC(=O)Oc1cccc(N2C(=O)C3CC=C(Cl)CC3C2=O)c1` (stereo not drawn), the “activity change, negative = inhibition” value is reported as 10.5% (inactive). With `O=C(NCc1ccc(Cl)c(Cl)c1)c1cccnc1` the activity change, negative = inhibition was -25.4% [at 7.6 µM] (inactive). For `O=c1c2ccccc2nc(CSc2nnnn2-c2ccccc2)n1-c1ccccc1`, the “activity change, negative = inhibition” value was -0.982% (inactive). With `O=C1CC(N2CCN(C(c3ccccc3)c3ccccc3)CC2)C(=O)N1` (stereo not drawn) the “activity change, negative = inhibition” value was -6.11% (inactive). For `O=C(Nc1cccc(Cl)c1)OCc1ccccn1`, the “activity change, negative = inhibition” value was 29.5% (inactive). For `CCOc1ccccc1N(CC(=O)Nc1ccccc1C(=O)OC)S(C)(=O)=O`, the activity change, negative = inhibition was 12.2% [at 7.6 µM] (inactive). In the case of `CC1OC2C(OC1C)N(S(C)(=O)=O)CCN2S(C)(=O)=O` (stereo not drawn), the “activity change, negative = inhibition” value is reported as -1.57% (inactive). For `CCOc1cccc(NC(=O)CC#N)c1`, the “activity change, negative = inhibition” value was -3.19% (inactive). For `CC(=O)Nc1cccc(Oc2cc(C#N)c(C#N)cc2N2CCOCC2)c1`, the Potency was 5.01 µM (active). For `CCOC(=O)c1cc2n(c1C)-c1ccccc1C2=O`, the Potency was 15.8 µM (active). For `C/C=C/C=C/C(=O)O`, the “activity change, negative = inhibition” value was -16.5% (inactive). For `CCOC(=O)C1CCN(c2ncnc3c2oc2ccc(Br)cc23)CC1`, the Potency was 2.51 µM (active). In the case of `C=CCn1c(C(C)NC(=O)CC)nc2ccccc21` (stereo not drawn), the “activity change, negative = inhibition” value is reported as -0.176% (inactive). In the case of `CCOc1cccc(=O)c2c(C)n(CC3CCCO3)c(C)c12` (stereo not drawn), the “activity change, negative = inhibition” value is reported as 0.152% (inactive). With `C=CCOC(=O)COCCC(C)C` the “activity change, negative = inhibition” value was -7.88% (inactive). With `O=C(O)CN(Cc1ccco1)S(=O)(=O)c1ccccc1` the “activity change, negative = inhibition” value was 2.24% (inactive). For `CSc1ccc(-c2c(C#N)c(N)nc3c2c(C)nn3-c2ccccc2)cc1`, the Potency was 10 µM (active). For `COc1ccc(C(=O)n2nc(-c3ccc(C)cc3)nc2N)cc1OC`, the “activity change, negative = inhibition” value was 15.7% (inactive). In the case of `CC1COC2C(O1)N(S(C)(=O)=O)CCN2S(C)(=O)=O` (stereo not drawn), the “activity change, negative = inhibition” value is reported as -1.89% (inactive). For `Cc1ccccc1C(=O)O`, the “activity change, negative = inhibition” value was -1.28% (inactive). For `CCOC(=O)/C=c1\s/c(=C\c2ccccc2OC)c(=O)n1CC(=O)N1CCOCC1`, the Potency was 2.51 µM (active). With `c1ccc2cc(OCCN3CCCC3)ccc2c1` the activity change, negative = inhibition was -1.69% [at 7.6 µM] (inactive). In the case of `Cc1cccc(Br)c1`, the “activity change, negative = inhibition” value is reported as -6.01% (inactive). With `N=c1c2c3c(sc2ncn1N)CCCCC3` the “activity change, negative = inhibition” value was -0.591% (inactive). In the case of `CCCC(Cl)CCCC(Cl)CCC(Cl)CCC(Cl)CCC(Cl)CCCC(Cl)CCC` (stereo not drawn), the “activity change, negative = inhibition” value is reported as -10.8% (inactive). For `Cc1cc(C)nc(-n2nc(C)cc2NC(=O)c2ccc(Br)o2)n1`, the Potency was 1.26 µM (active). For `C1CCC2OC2C1` (stereo not drawn), the “activity change, negative = inhibition” value was -9.24% (inactive). For `NC(=O)C1CC=CCC1C(=O)OCC(Cl)=C(Cl)Cl` (stereo not drawn), the “activity change, negative = inhibition” value was -9.86% (inactive). In the case of `O=C(OCc1nnc(-c2ccccc2)o1)c1ccc2c(c1)C(=O)N(CCc1ccccc1)C2=O`, the “activity change, negative = inhibition” value is reported as 14.8% (inactive). With `COC(=O)C1C(=O)CC(C)(O)C(C(=O)OC)C1c1ccc2c(c1)OCO2` (stereo not drawn) the “activity change, negative = inhibition” value was -1.98% (inactive). For `CC1C(c2ccccc2)=[N+]([O-])C2(CCCC2)N1O` (stereo not drawn), the “activity change, negative = inhibition” value was -1.15% (inactive). In the case of `COc1ccc(N)c(OC)c1`, the “activity change, negative = inhibition” value is reported as 8.82% (inactive). With `CC(=O)N1[C@H](C)C=C[C@]1(Cc1ccccc1)C(=O)NCc1ccccn1` the “activity change, negative = inhibition” value was -6.46% (inactive). In the case of `CCOc1ncccc1C(=O)OCc1cn2cc(Cl)ccc2n1`, the Potency is reported as 10 µM (active). For `Cn1c(=O)[nH]c(=O)c2c1nc(Br)n2CCCCSc1nc2ccccc2o1`, the Potency was 2.51 µM (active). In the case of `CC(C)OC(=O)CN1C(=O)c2ccccc2C1=O`, the “activity change, negative = inhibition” value is reported as -2.74% (inactive). With `COc1ccc(O)c(C=Nc2cc(C)on2)c1` the “activity change, negative = inhibition” value was -1.66% (inactive). For `C/C(=C\C(=O)c1ccc(Br)cc1)N1CCCCC1`, the “activity change, negative = inhibition” value was -14.2% (inactive). With `O=C(O)Cc1ccc(NC(=O)c2cccs2)cc1` the “activity change, negative = inhibition” value was -4.51% (inactive). With `CC(=O)Nc1ccc(S(=O)(=O)N2CCSCC2)cc1` the “activity change, negative = inhibition” value was -0.365% (inactive). For `COCCNc1nc(-n2nc(C)cc2C)nc2sc3c(c12)CCCC3`, the Potency was 12.6 µM (active). For `CCCC(NC(=O)c1ccccc1)c1nc2ccccc2n1Cc1ccc(C(=O)OC)o1` (stereo not drawn), the “activity change, negative = inhibition” value was 10.7% (inactive). With `CCn1c(SCC(=O)Nc2nccs2)nnc1-c1ccncc1` the “activity change, negative = inhibition” value was -3.82% (inactive). For `CC/C(=N\O)C(C)(C)/[N+]([O-])=C/c1ccc(Br)cc1`, the “activity change, negative = inhibition” value was -3.39% (inactive). With `CCCn1c(-c2ccc(F)cc2)nc2c(NC3CCN(Cc4ccccc4)C3)nc(C)nc21` (stereo not drawn) the “activity change, negative = inhibition” value was 10.1% (inactive). With `C[C@]1(C(=O)NCCc2c[nH]c3ccccc23)C=C[C@@H](Cc2ccccc2)N1C(=O)c1ccccc1` the “activity change, negative = inhibition” value was -22% (inactive). With `CC1CN(c2cc(=O)n(Cc3ccc(F)cc3)c(=O)[nH]2)CC(C)O1` (stereo not drawn) the “activity change, negative = inhibition” value was -4.71% (inactive). With `COC(=O)C1=C(C)NC2=C(C(=O)c3ccccc32)C1c1ccc(-c2ccc(C(=O)O)cc2)o1` (stereo not drawn) the Potency was 0.398 µM (active). In the case of `Nc1nc(SCCOc2ccccc2)n[nH]1`, the “activity change, negative = inhibition” value is reported as -4.62% (inactive). With `CCOC(=O)c1sc(NC(=O)CCN2CCOCC2)c(C(=O)OCC)c1C` the “activity change, negative = inhibition” value was 7.36% (inactive).
